# Bioassay records deposited in PubChem by National Center for Advancing Translational Sciences (NCATS).
# Only some compounds are listed: those with a hit (about 11% of all), similar ones and a draw of the others.
# Vaccinia Venus – vaccinia inhibition (Venus reporter); Potency, µM (highest dose often 36.5 µM), inactives show at the top dose activity change, negative = inhibition, most hits filed as inhibitors; Vaccinia virus Venus reporter expression, fluorescence; AID 720580; 330,000 compounds, 0.46% hits; calls by dose curve; tested in A549 cells; further: on the % scale 0 is the no-effect control and ±100 the full control effect; nearly all actives have a fitted effect of over 30% in size
# NS1 function inh – inhibitors of influenza NS1 protein function. 270,000 compounds, 0.4% hits. Potency, µM (top dose mostly 46.1 µM), for inactives: at the top dose activity, positive = more growth. AID 2326; calls by dose curve; further: actives are rising curves; nearly all actives have a fitted effect of over 50% in size
#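 S. cerevisiae expressing influenza A NS1, grown in glucose, washed, then diluted 1:100 into pH 6.0 -URA galactose medium with 23 nl compound. Growth recovery read as OD600; NS1-free strain serves as control.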
# HCV inhibitor – HCV inhibition; Huh7.5.1 HCVcc-Cre infection, luciferase reporter, 44 h; Potency, µM (highest dose often 41.8 µM), for the others: top-dose activity change, negative = inhibition, hits mostly inhibitors; 340,000 compounds, 3.4% hits; further: on the % scale 0 is the no-effect control and ±100 the full control effect
#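 A cell-based infection assay in which seeded cells (1,000 per well) receive test compound after 4 h, are inoculated with HCVcc-Cre at approximately 0.5 moi, and are incubated 44 h before luminescence detection.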
# VACV mCherry inh – vaccinia inhibition (mCherry reporter); Vaccinia virus mCherry reporter infection, fluorescence; Potency, µM (doses to about 36.5 µM), for inactives: top-dose activity change, negative = inhibition, usual class: inhibitors; 310,000 compounds, 0.63% hits; AID 720579; calls by dose curve; tested in A549 cells; further: on the % scale 0 is the no-effect control and ±100 the full control effect; nearly all actives have a fitted effect of over 35% in size
# Pf growth 96h – P. falciparum growth inhibition at 96 hour, primary screen for plastid delayed-death inhibitors; P. falciparum luciferase reporter growth, 96 h; Potency, µM (highest dose often 28.7 µM), for inactives: top-dose activity change, negative = inhibition, hits mostly inhibitors; 320,000 compounds, 6.9% hits; AID 504834; further: on the % scale 0 is the no-effect control and ±100 the full control effect
#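 Compounds incubated with erythrocytes infected by luciferase-expressing P. falciparum (2% hematocrit, 0.05% parasitemia final) for 96 hours, 37 C in 5% CO2. Growth inhibition scored as decreased luciferase luminescence.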
# Pf growth 48h – inhibits P. falciparum growth in the first generation, 48 h; P. falciparum luciferase growth in erythrocytes, 48 h; 310,000 compounds, 5.9% hits; Potency, µM (series often up to 28.7 µM), for the others: top-dose activity change, negative = inhibition, hits mostly inhibitors; further: on the % scale 0 is the no-effect control and ±100 the full control effect
#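 Growth was read as firefly luciferase luminescence after a 48 h, 37 C, 5% CO2 exposure of compounds to reporter-bearing P. falciparum cultures (0.1% parasitemia, 2% hematocrit final) in Albumax-supplemented RPMI 1640.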
# The depositor's hits bear a star; i = inactive; ? = inconclusive; . = no result given; [ ] = dose if it differs, or a comment. Unless noted, the call rests on the fitted dose curve; in most records, active means well fitted inhibition curve with a large enough effect; inconclusive means small, poorly fitted or top-dose-only effect, or another doubt; inactive means no such curve, though single readings can be large or run the other way. Potency means the concentration at half of the fitted maximal effect.
SMILES,Vaccinia Venus,NS1 function inh,HCV inhibitor,VACV mCherry inh,Pf growth 96h,Pf growth 48h
CC1CCC(NC(=O)CSc2ccc(S(=O)(=O)N(C)C)cn2)CC1 (stereo unspecified),.,.,-3%,.,?,?
Oc1ccc(N=Nc2ccc3c(c2)OCCO3)c2ncccc12,.,-50%,?,.,1µM*,?
Cc1nn(C)c(C(=O)Nc2ccn(Cc3c(F)c(F)cc(F)c3F)n2)c1[N+](=O)[O-],0%,-7%,-3%,-17%,.,-4%
CCn1c(=O)c(C(=O)NNC(=O)c2ccccc2Cl)c(O)c2ccccc21,-7%,-109%,14µM*,-23%,29%,23%
CC(C)CCNC(=O)c1onc(CSc2ccc(F)cc2)c1C(=O)NCCC(C)C,-21%,.,7%,i,?,4.1µM*
CC1=NN(c2ccccc2)C(=O)C1C=Nc1ccccc1O (stereo unspecified),-26%,-34%,?,?,?,5.2µM*
C/C(=N\NC(=O)c1ccc(Cn2cc(Br)cn2)o1)c1cccc(NC(=O)C(C)C)c1,-25%,4%,?,-28%,12µM*,-15%
Cc1ccc(C(O)(C(=O)OC(C)C)C(O)c2ccccc2)cc1 (stereo unspecified),-8%,.,.,-16%,.,.
Cc1ccc(C2CC(c3cccs3)=NN2C(=O)CSC2=NN3CCCC(=O)N=C3S2)cc1 (stereo unspecified),-13%,15%,-1%,14%,1µM*,9.3µM*
CCCn1nc2ccccc2c1P(=N)(N1CCOCC1)N1CCOCC1,.,0%,8%,.,12µM*,12%
COC(=O)c1c(C(=O)OC)c(-c2cccc(F)c2)n2c1CS(=O)C2 (stereo unspecified),-4%,2%,14%,-5%,45%,1%
O=C(CCNC(=O)c1ccc(Br)cc1)Nc1ccc(S(=O)(=O)N2CCOCC2)cc1,.,.,4%,.,.,.
CCCn1nc(NC(=O)c2ccco2)c2cc3ccccc3nc21,.,-6%,35µM*,.,?,8%
Cc1ccn2c(NC3CCCC3)c(-c3ccncc3)nc2c1,.,.,?,.,?,37%
Cc1sc2ccccc2[n+]1CCCCBr,?,.,.,7.1µM*,.,.
COC(=O)N1CCCCC1c1cc(C(=O)NCc2ccc(F)cc2)no1 (stereo unspecified),3%,.,.,i,.,.
O=C(NCCCN1CCCC1=O)c1ccc([N+](=O)[O-])s1,-28%,.,4%,-16%,?,10µM*
Cc1c(C(C)C)c(=O)n(-c2ccc(S(=O)(=O)NCc3ccccc3)cc2)n1C,-12%,.,0.89µM*,-20%,?,-1%
CCN(C(=O)CSc1nc2ncccc2[nH]1)c1ccc(C(C)C)cc1,-7%,.,.,-8%,.,.
C=CCn1c(SCC(=O)Nc2cc3oc4ccccc4c3cc2OC)nnc1-c1cnccn1,.,-106%,13µM*,.,-15%,9.3µM*
CCOC(=O)Cc1csc(NS(=O)(=O)c2cc(Cl)ccc2Cl)n1,-10%,26%,15%,i,-18%,32%
COc1ccc(-c2n[nH]c(=S)n2Cc2ccccc2)cc1OC,-23%,1%,15%,-18%,122%,6%
O=C(NCCN1C(=O)S/C(=C\c2ccc(Cl)c([N+](=O)[O-])c2)C1=O)C1=COCCO1,-10%,.,11µM*,-2%,?,-8%
CC(C)[C@H](NC(=O)N1c2ccccc2NC(=O)[C@@H]1C(C)C)C(=O)N1CCC(C(=O)O)CC1,-5%,22%,32µM*,-5%,-1%,14%
CCC(Oc1ccc(Cl)cc1)C(=O)N1CC(=O)Nc2ccccc21 (stereo unspecified),-18%,18%,.,-2%,?,?
SMILES,Vaccinia Venus,NS1 function inh,HCV inhibitor,VACV mCherry inh,Pf growth 96h,Pf growth 48h
COc1cccc(NC(=O)c2ccc(NC(=O)C(C)C)cc2)c1,8%,-5%,?,-11%,176%,117%
CCOC(CNC(=O)CCc1c(C)nc2ncnn2c1C)OCC,-10%,5%,9%,-13%,54%,8%
CC(C)OCCCNC(=O)c1ccc(NS(C)(=O)=O)cc1,-6%,-18%,-4%,i,10µM*,-5%
C(=C\c1ccccc1)/CN1CCN(C(c2ccccc2)c2nnnn2-c2ccc3c(c2)OCCO3)CC1 (stereo unspecified),-4%,.,.,i,.,.
O=Nc1c(O)n(Cc2ccc(Cl)c(Cl)c2)c2ccccc12,.,-46%,?,.,9.3µM*,?
CCOC(=O)c1cc2c(ccn2C)n1CC(=O)N1CCCC(C)C1 (stereo unspecified),.,15%,-6%,.,?,-1%
COc1ccc(-c2nnc(-c3ccc(C)cc3)o2)cc1,-14%,-9%,0%,i,-3%,104%
CC12CC3(C)CC(C)(C1)CC(C(=O)NCc1cccnc1)(C2)C3,-2%,-15%,11%,-16%,12µM*,-17%
Cc1ccc(NC(=O)CSc2nc3ccccc3nc2N2CCOCC2)c(C)c1,-5%,10%,?,i,?,-25%
N#CC1=C(Nc2ccccc2)SC=C(c2ccc(Cl)c(Cl)c2)N=C1N1CCOCC1,-16%,10%,?,.,?,13µM*
COc1ccc(O)c(CN2CCN(CCc3ccccc3)C(CCO)C2)c1 (stereo unspecified),1%,-3%,-39%,-13%,?,0%
Cc1cc(C)c2nc(Cl)c(CN(Cc3ccco3)C(=O)Nc3ccccc3C)cc2c1,?,?,?,-26%,?,12µM*
CCCn1nc(NC(=O)c2cccs2)c2cc3cc(C)ccc3nc21,-24%[7.34 µM],-8%,22µM*,-21%[7.34 µM],-6%,?
COc1ccc(NC(=O)CSc2nnc(CCC(=O)O)c(=O)n2N)cc1,.,-3%,10%,.,-24%,?
O=C1CCCC2=C1C(c1cccc(O)c1)C1=C(N2)c2ccccc2C1=O (stereo unspecified),-13%,15%,-26%,-3%,7%,39%
COc1ccc2[nH]c3c(N4CCC(O)(c5cccc(C(F)(F)F)c5)CC4)ncnc3c2c1,?,10%,6.3µM*,i,2.3µM*,15µM*
Cc1ccc(NC(=O)COC(=O)C2=COCCO2)c([N+](=O)[O-])c1,-20%,-3%,-5%,i,-2%,21%
N/N=C/C(=N\Nc1ccc(Cl)cc1)C(=O)c1ccncc1,-20%,-9%,22µM*,?,?,?
COc1ccc(F)cc1S(=O)(=O)n1cc(C)nc1-c1ccccc1,5%,5%,2%,-8%,.,1%
O=C(CSc1ncnc2ccccc12)Nc1cccc(S(=O)(=O)N2CCOCC2)c1,-27%,.,-20%,-37%,?,-70%
CCOC(=O)c1cc2c(=O)n3ccccc3nc2n(CCCOC)c1=NC(=O)c1c(-c2c(F)cccc2Cl)noc1C,-10%,.,.,-7%,.,.
